Our source for the outcome values is PubChem BioAssay (EPA / NIEHS).

Calls of active or inactive are those of the source. The calls were made as follows: active = hit-call score of the fitted dose curve at least 0.9, where 1 is the maximum; inactive = score below 0.9.

A short description of the experiment: ATG_M_32_CIS: Attagene CIS-FACTORIAL HepG2 Assay for M32 Transcription Factor (Internal Marker) (AID 2282949).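 Also: background control marker of the multiplexed CIS panel rather than a real target.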 Conditions: HepG2 Attagene cis-factorial M32 reporter, mRNA; actives raise or lower the signal. The method, then: ATG_CIS is a cell-based, multiplexed-readout assay that uses HepG2, a human liver cell line, with measurements taken at 24 hours after chemical dosing in a 24-well plate.ATG_M_32_CIS is one of 52 assay component(s) measured or calculated from the ATG_CIS assay. It is designed to make measurements of mRNA induction, a form of inducible reporter, as detected with fluorescence intensity signals by Reverse transcription polymerase chain reaction (RT-PCR) and Capillary electrophoresis technology.Data from the assay component ATG_M_32_CIS was analyzed into 1 assay endpoint. This assay endpoint, ATG_M_32_CIS, was analyzed with bidirectional fitting relative to DMSO as the negative control and baseline of activity. Using a type of inducible reporter, measures of mRNA for gain or loss-of-signal activity can be used to understand the background control at the transcription factor-level as they relate to the gene . Furthermore, this assay endpoint can be referred to as a secondary readout, because this assay has produced multiple assay endpoints where this one serves a background control function. To generalize the intended target to other relatable targets, this assay endpoint is annotated to the background measurement intended target family, where the subfamily is internal marker.
Human liver HepG2 cells are transiently transfected with multiple reporter transcription units (MRTUs) in 6-well plates using FuGene 6 reagent (Roche; 3 ml FuGene/1 mg DNA). The MRTU constructs are regulated by a cis-regulating element (promoter). […] A major difference between the CIS and TRANS system is that in CIS activities of endogenous TFs are measured, whereas the TRANS assay evaluates changes in activities of exogenous, chimeric NR-Gal4 proteins. […] At the end of 24 hour incubation, total RNA was isolated using TriZol reagent (Invitrogen). The isolated RNA is then reverse-transcribed using oligo(dT) primer and Mo-MLV reverse transcriptase (Invitrogen) with DNAse I (Ambion) treatment for 30 min. The one-tenth of the produced cDNA was amplified by PCR using Taq DNA polymerase (Invitrogen) and two reporter sequence-specific primers. The PCR products were fluorescently labeled by primer extension with 6-arboxyfluorescein (6-FAM) 5'-labeled reporter sequence-specific primer (2 min at 95 C, 20 s at 68 C and 10 min at 72 C) and these products were digested with 5U of HpaI (New England Biolabs) for 2h at 37 C. The fragments were purified using Qiaquick PCR columns (Qiagen), analyzed on an ABI 3130xL genetic analyzer (Applied Biosystems) with peak positions identified by using a set of X-rhodamine (ROX)-labeled MapMarker1000 molecular weight standards (BioVentures). The raw capillary electrophoresis data was processed using Attagraph software (Attagene).
`C[Si](C)O[Si](C)(C)O[Si](C)(C)O[Si](C)C`: the call was inactive.
Consider `CCCNC(=O)NS(=O)(=O)c1ccc(Cl)cc1`, for which the call was inactive.
Take `CCOC(=O)Cc1cccc2ccccc12`: the compound was classed as inactive.
As for `FC(F)(F)C(=NOCC1OCCO1)c1ccc(Cl)cc1`, the compound was called inactive.
Turning to `O=C1CCCCCN1SSN1CCCCCC1=O`, the result was inactive.
With `Cc1cc(O)c(Cl)c(C)c1Cl`, the result was inactive.
On to `C=CCOc1c(Br)cc(Br)cc1Br`, for which the result was inactive.
Turning to `Cc1ccc(N/N=c2\c(=O)cc/c(=N/Nc3ccc(S(=O)(=O)O)cc3)c2=O)c(C)c1`, the outcome was inactive.
The result for `COc1ccc(C(Cl)=C(c2ccc(OC)cc2)c2ccc(OC)cc2)cc1` reads “inactive”; that for `Nc1ccc(-c2ccc(F)cc2)cc1`, “inactive”; that for `O=C1C(N(CO)C(=O)NCO)N(CO)C(=O)N1CO` (stereo not given), “inactive”.
With `CC(=O)[C@@]1(O)CC[C@H]2[C@@H]3C[C@H](C)C4=CC(=O)C=C[C@]4(C)[C@@]3(F)[C@@H](O)C[C@@]21C`, the outcome was inactive.
Regarding `C1CN(SSN2CCOCC2)CCO1`, the outcome was inactive.
In the case of `COc1c2ccoc2cc2oc(=O)ccc12`, the result was inactive.
Turning to `O=C1OC(=O)c2cc(Oc3ccc4c(c3)C(=O)OC4=O)ccc21`, the compound was called inactive.
On to `C=C(C)C(=O)OCC(C)C`, for which the result was inactive.
Next, `Cn1c(=O)[nH]c2ncn(C)c2c1=O`: “inactive”.
For `CCCCCCCCCCCCCCCC[N+](C)(C)CC`, the compound was called inactive.
Next, `O=C1c2cccc(O)c2C(=O)c2c(O)cc(CO)cc21`: “inactive”; `OCCc1ccncc1`: “inactive”; `CCCCCCCCc1ccc(Nc2ccc(CCCCCCCC)cc2)cc1`: “inactive”.
The result for `CC/C=C\CCOC(=O)CCCCC` reads “inactive”; that for `O=C(/C=C/C=C/c1ccc2c(c1)OCO2)N1CCCCC1`, “inactive”; that for `Nc1ccc(Oc2ccc(N)c(N)c2)cc1`, “inactive”.
On to `O=P(O)(O)Oc1ccccc1`, for which the result was inactive.
For `O=C(c1ccccc1)c1ccc(O)c(O)c1O`, the compound was called inactive.
As for `O=c1cc(-c2ccccc2)oc2ccccc12`, the outcome was inactive.
For the compound `O=C(O)c1cc(Cl)cc([N+](=O)[O-])c1Cl`, the call was inactive.
In the case of `C=C(C)c1cccc(C(C)(C)N=C=O)c1`, the compound was classed as inactive.
Next, `C=CC(=O)OCC(Br)CBr` (stereo not given): “inactive”; `CC1=Nc2ccc3ccccc3c2C1(C)C`: “inactive”.
Next, `CCCCCCCC[N+](C)(CCCCCCCC)CCCCCCCC`: “inactive”.
On to `CCCCCCCCCCOS(=O)(=O)O`, for which the result was inactive.
With `CO[Si](CCC1CCC2OC2C1)(OC)OC` (stereo not given), the result was inactive.
For `CCOc1nc(F)cc2nc(S(=O)(=O)Nc3c(Cl)cccc3C(=O)OC)nn12`, the compound was classed as inactive.
Consider `CN(C)CCCN(C)C`, for which the compound was classed as inactive.
With `COc1cc(NC(=O)CC(C)=O)c(OC)cc1Cl`, the compound was classed as inactive.
`O=C1CC2CC1C1CCCC21` (stereo not given): the compound was called inactive.
As to `CCCOC(=O)CCCCC(=O)OCCC`, the call was inactive.
Take `C=C[C@](C)(O)CC[C@@H]1[C@@]2(C)CCCC(C)(C)[C@@H]2CC[C@@]1(C)O`: the result was inactive.
